Screens (PubChem BioAssay)
A selection: hits, their analogues and other compounds. The true share with any hit is near 7.8%.
Marburg entry inh – inhibitors of Marburg virus binding or cell entry; Marburg virus pseudotyped entry inhibition, cell reporter; Potency, µM (titrated, usually from 37.8 µM), for inactives: at the top dose activity change, negative = inhibition, usual class: inhibitors; hit rate 1.8% among 300,000; AID 540276; calls by dose curve; tested in HEK293 cells; also: potency is read from the fitted curve at half-maximal effect
Vaccinia Venus – vaccinia inhibition (Venus reporter) | hit rate 0.46% among 330,000 | Potency, µM (highest dose often 36.5 µM), for the others: at the highest dose activity change, negative = inhibition, actives largely listed as inhibitors | Vaccinia virus Venus reporter expression, fluorescence; calls by dose curve; tested in A549 cells; also: potency is read from the fitted curve at half-maximal effect; nearly all actives have a fitted effect of over 30% in size
HCMV inh – blocks human cytomegalovirus replication; HFF cells, HCMV-luciferase reporter, 72 h; active compounds read low; activity change, negative = inhibition, % at 57.5 µM; hit rate 4.5% among 410,000; in the data active = activity change below about -60%; inconclusive = no clear call, values can overlap the other calls; inactive = above about -39%
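Inhibition of viral replication was scored as loss of reporter luminescence in HFFs infected with HCMV-luciferase (MOI 1 PFU/cell) for 72 h; compounds tested at 2 doses, normalized to buffer and Salinomycin controls.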
HCV inhibitor – inhibitors of hepatitis C virus infection | Huh7.5.1 HCVcc-Cre infection, luciferase reporter, 44 h | Potency, µM (highest dose often 41.8 µM), for inactives: at the top dose activity change, negative = inhibition, actives largely listed as inhibitors | hit rate 3.4% among 340,000; active = well fitted inhibition curve with a large enough effect; inconclusive = small, poorly fitted or top-dose-only effect, or another doubt; inactive = no such curve, though single readings can be large or run the other way; also: potency is read from the fitted curve at half-maximal effect
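Compounds are dispensed onto cells plated 4 h earlier at 1,000 per well, with HCVcc-Cre virus (about 0.5 moi) added next. Following 44 h of culture, luminescent signal is measured for 15 sec after 15 min with substrate at room temperature.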
LASV entry inh – Lassa virus entry inhibition; Lassa virus pseudotype entry inhibition, cell reporter; Potency, µM (titrated, usually from 37.9 µM), for inactives: at the highest dose activity change, negative = inhibition, hits mostly inhibitors; hit rate 1.2% among 300,000; calls by dose curve; tested in HEK293 cells; also: potency is read from the fitted curve at half-maximal effect; nearly all actives have a fitted effect of over 50% in size
VACV mCherry inh – vaccinia inhibition (mCherry reporter); Vaccinia virus mCherry reporter infection, fluorescence; Potency, µM (series often up to 36.5 µM), for inactives: at the top dose activity change, negative = inhibition, usual class: inhibitors; hit rate 0.63% among 310,000; AID 720579; calls by dose curve; tested in A549 cells; also: potency is read from the fitted curve at half-maximal effect; nearly all actives have a fitted effect of over 35% in size
Active calls of the source: *; i = inactive; ? = inconclusive; . = not tested or not shown; [ ] = dose if it differs, or a comment. % is scaled to controls: 0 for no effect and ±100 for the full control effect.

SMILES	Marburg entry inh	Vaccinia Venus	HCMV inh	HCV inhibitor	LASV entry inh	VACV mCherry inh
COc1ccc2nc(N=Nc3ccc(O)c4ccccc34)sc2c1	?	-18%	-76*	?	?	i
Cc1ccc(-c2nnc(Nc3ccc(Br)cc3)c3ccccc23)cc1S(=O)(=O)N1CCN(C)CC1	.	-30%	-40	.	11µM*	?
COc1cc(NC(=O)C(NC(=O)C2CCC(C)CC2)C(C)C)cc(OC)c1OC (stereo not given)	?	-8%	14	.	0%[46.1 µM]	-12%
O=C(CSc1nnc(NC(=O)c2ccc3c(c2)OCO3)s1)NCc1ccco1	7.1µM*	-10%	14	18%	?	-12%
CN(CC(=O)Nc1ccc(F)cc1)C(=O)c1cccc(S(=O)(=O)N2CCN(c3ccc(F)cc3)CC2)c1	?	?	-63*	8.9µM*	?	?
Cc1cccc(CN2CCN(Cc3ccc(Cl)cc3)CC2)c1	?	-1%	4	6.3µM*	?	-13%
COc1ccc(C(=O)NC2CC(=O)N(c3ccc4c(c3)OCCO4)C2)cc1 (stereo not given)	.	-7%	2	.	12%[46.1 µM]	1%
CCOc1cc(/C=C/c2ccc3cccc([N+](=O)[O-])c3n2)ccc1O	?	?	-99*	?	?	?
O=C(CNC(=O)c1cccs1)c1ccc(F)cc1	?	-3%	-75*	-2%	-22%	-17%
CN1CCN(CC(O)(c2ccc(Cl)cc2)c2ccc(Cl)cc2)CC1	?	-16%	?	3.2µM*	-13%	-18%
S=C(NCCCc1ccccc1)Nc1ccc(Cl)cc1	5%	?	-98*	?	-27%	-8%
c1ccc(N2CCCCC2)c(Nc2nc3ccccc3n3cnnc23)c1	?	0%	?	6.3µM*	?	?
O=C(Nc1ccccc1Oc1ccccc1)c1cc([N+](=O)[O-])ccc1Cl	?	-15%	-77*	?	-25%	-4%
CC1CCN(C(=O)C2CCCN(S(=O)(=O)c3cccc4nsnc34)C2)CC1 (stereo not given)	13%[46.1 µM]	-8%	-28	-7%	14%[46.1 µM]	i
COc1ccc(Nc2nc(OC)nc(OC)n2)cc1	.	.	-26	5%	.	.
CCc1ccc(-n2c(Cc3ccccc3)nnc2SCc2nc(-c3cccs3)no2)cc1	?	-7%	-14	.	?	-7%
C=C(Cl)COc1ccc2c(CCC)cc(=O)oc2c1	12%[46.1 µM]	-14%	-30	10µM*	3%	.
CCOC(=O)c1c(NC(=O)CSc2nnc3c(n2)[nH]c2ccccc23)sc2c1CCN(C)C2	?	-9%	16	7.1µM*	-11%	-15%
CN1CCN(CC(O)COc2ccc(Cl)cc2)CC1 (stereo not given)	1%	-5%	3	-15%	20%	-11%
COc1ccccc1C/C(N)=N/OC(=O)c1cccs1	11µM*	-4%	65	?	10µM*	-3%
CCC(C)(C)n1nnnc1C(c1cccnc1)N1CCN(c2cccc(C(F)(F)F)c2)CC1 (stereo not given)	13µM*	.	30	0%	?	.
CC(C)C[C@H]1CNC(=S)N1CC1CCCN1C[C@H](Cc1ccc(O)cc1)N1C[C@H](Cc2ccccc2)N(CC2CCCCCC2)C1=S (stereo not given in full)	.	-28%	-20	7.9µM*	.	?
O=C(NCCC1=CCCCC1)c1ccc2c(c1)N(Cc1cccc(Cl)c1)C(=O)c1ccccc1S2=O (stereo not given)	.	-11%	-63*	.	-27%[46.1 µM]	-14%
CCOc1ccc(-c2cc(C(=O)Nc3ccc(C)c(NS(C)(=O)=O)c3)[nH]n2)c(C)c1	.	?	-91*	.	.	11µM*
CCCCNC(=S)Nc1ccc(F)cc1	-23%	-11%	-21	4%	4%	-16%
SMILES	Marburg entry inh	Vaccinia Venus	HCMV inh	HCV inhibitor	LASV entry inh	VACV mCherry inh
CCCCNC(=O)CCn1nc(-c2ccccc2)c2ccccc2c1=O	.	1%	.	?	.	i
O=C(c1ccco1)N1CC2(CC(c3ccc(Cl)cc3)=NO2)CN1Cc1ccc(Br)cc1 (stereo not given)	.	-19%	24	.	.	-11%
COc1ccc(CNC(=O)CN2C(=O)NC(C)(c3ccc(C(C)(C)C)cc3)C2=O)cc1 (stereo not given)	?	-22%	-37	-16%	-19%	?
Fc1ccc(NC(=S)NCCc2ccccc2)c(F)c1F	-10%	-27%	-74*	?	-21%	-14%
Cc1ccccc1NC(=O)NCC1CCN(c2ccc(S(=O)(=O)N3CCOCC3)cc2)CC1	-6%	-4%	2	35µM*	-16%	-3%
CC(C)(O)C1C2OC(=O)C1C1(O)CC3OC34C(=O)OC2C14C (stereo not given)	.	-6%	-76*	18%	.	-13%
Cc1ccc(C)c(CN2C(=O)c3ccccc3S(=O)(=O)c3ccc(C(=O)N4CCc5ccccc54)cc32)c1	?	-14%	-24	.	-20%[46.1 µM]	-9%
Cc1ccc(C)c(NC(=S)NCCSc2ccc(Cl)cc2)c1	14%	-17%	-29	?	-16%	-5%
CCOc1ccc(N2C(=O)N(Cc3c(F)cccc3Cl)c3ccccc3S2(=O)=O)cc1	.	-6%	-2	.	8%[46.1 µM]	-12%
CC(C)=CC(O)C/C(C)=C/COc1ccc2ccc(=O)oc2c1 (stereo not given)	.	10µM*	12	?	.	10µM*
COc1ccc(N2C(=O)[C@@H]3C[C@H]2CN3Cc2cccn2-c2nccs2)cc1Cl	.	-16%	.	.	.	-5%
CCOc1ccc(NC(=S)NCc2ccc3[nH]c(C)cc3c2)cc1	2%	.	-13	11µM*	2.9µM*	.
CN(CC(=O)Nc1cccc(F)c1)C(=O)c1cccc(S(=O)(=O)N2CCN(c3ccccc3)CC2)c1	?	?	-77*	?	-3%	?
COc1ccc2c(c1OC)C(=O)OC2Nc1nc(-c2ccc(-c3ccccc3)cc2)cs1 (stereo not given)	-38%	?	42	8.9µM*	?	?
Cn1cc([N+](=O)[O-])c(C(=O)Nc2sc3c(c2C#N)CCC3)n1	.	.	-101*	-1%	.	.
Cc1[nH]c2ccccc2c1SCc1nnc(SCc2ccccc2)n1C	?	?	-33	-1%	-24%	-14%
COC(=O)[C@]1(C#N)CC(=O)N([C@H](C)[C@@H](O)c2ccccc2)[C@@H]1c1ccccc1	.	.	0	.	.	.
COC(=O)C1=C(c2ccc(OCc3ccccc3)cc2)C[C@@H]2CC[C@H]1N2C(=O)NCCCc1ccccc1	.	?	?	6.3µM*	.	-17%
O=C1C2=C(C(=O)c3ccccc31)[C@H]1O[C@](c3ccsc3)(Cc3c1ccc1ccccc31)O2	15%[14.2 µM]	.	.	.	.	.
CCOCCn1c(SCc2ccccc2)nc2c1c(=O)[nH]c(=O)n2C	.	-7%	18	0%	.	9%
O=C(Nc1nc(-c2cc3ccccc3o2)cs1)c1ccc(S(=O)(=O)N2CCCC2)cc1	?	.	-84*	?	?	.
COC(=O)[C@H]1O[C@@H](c2cc(OC)c(C)c(OC)c2OCc2ccccc2)[C@H](C)[C@@H]2O[C@]12C	-6%[14.2 µM]	.	.	.	-3%[14.3 µM]	.
COc1ccc(NS(=O)(=O)c2cccc(C(=O)NNC(=O)c3ccc(C)o3)c2)cc1	.	.	-32	-6%	.	.
